This passage reports Percent Effect results from ChEMBL document CHEMBL3988442, “University of Dundee, Small-Polar-MMV Screening Library” (2021).

Molecules are shown by their SMILES. Among all 67,000 compounds or so, about 300 (0.45%) showed an effect of 50% or more. For the sample, strong results were picked, then their nearest neighbours and some compounds at random.

In this experiment the target is Polyketide synthase Pks13 (Mycobacterium tuberculosis (strain ATCC 25618 / H37Rv)) (UniProt I6X8D2). Nature of the experiment: Mycobacterium tuberculosis Polyketide synthase 13 Thioesterase (PKS13). It counts as functional. More on the design: scale not given: in the data most compounds retested in dose-response had high values. The conditions noted are these: 30 µM.
Polyketide synthase Pks13 (Mycobacterium tuberculosis (strain ATCC 25618 / H37Rv)), sequence (I6X8D2 whole entry): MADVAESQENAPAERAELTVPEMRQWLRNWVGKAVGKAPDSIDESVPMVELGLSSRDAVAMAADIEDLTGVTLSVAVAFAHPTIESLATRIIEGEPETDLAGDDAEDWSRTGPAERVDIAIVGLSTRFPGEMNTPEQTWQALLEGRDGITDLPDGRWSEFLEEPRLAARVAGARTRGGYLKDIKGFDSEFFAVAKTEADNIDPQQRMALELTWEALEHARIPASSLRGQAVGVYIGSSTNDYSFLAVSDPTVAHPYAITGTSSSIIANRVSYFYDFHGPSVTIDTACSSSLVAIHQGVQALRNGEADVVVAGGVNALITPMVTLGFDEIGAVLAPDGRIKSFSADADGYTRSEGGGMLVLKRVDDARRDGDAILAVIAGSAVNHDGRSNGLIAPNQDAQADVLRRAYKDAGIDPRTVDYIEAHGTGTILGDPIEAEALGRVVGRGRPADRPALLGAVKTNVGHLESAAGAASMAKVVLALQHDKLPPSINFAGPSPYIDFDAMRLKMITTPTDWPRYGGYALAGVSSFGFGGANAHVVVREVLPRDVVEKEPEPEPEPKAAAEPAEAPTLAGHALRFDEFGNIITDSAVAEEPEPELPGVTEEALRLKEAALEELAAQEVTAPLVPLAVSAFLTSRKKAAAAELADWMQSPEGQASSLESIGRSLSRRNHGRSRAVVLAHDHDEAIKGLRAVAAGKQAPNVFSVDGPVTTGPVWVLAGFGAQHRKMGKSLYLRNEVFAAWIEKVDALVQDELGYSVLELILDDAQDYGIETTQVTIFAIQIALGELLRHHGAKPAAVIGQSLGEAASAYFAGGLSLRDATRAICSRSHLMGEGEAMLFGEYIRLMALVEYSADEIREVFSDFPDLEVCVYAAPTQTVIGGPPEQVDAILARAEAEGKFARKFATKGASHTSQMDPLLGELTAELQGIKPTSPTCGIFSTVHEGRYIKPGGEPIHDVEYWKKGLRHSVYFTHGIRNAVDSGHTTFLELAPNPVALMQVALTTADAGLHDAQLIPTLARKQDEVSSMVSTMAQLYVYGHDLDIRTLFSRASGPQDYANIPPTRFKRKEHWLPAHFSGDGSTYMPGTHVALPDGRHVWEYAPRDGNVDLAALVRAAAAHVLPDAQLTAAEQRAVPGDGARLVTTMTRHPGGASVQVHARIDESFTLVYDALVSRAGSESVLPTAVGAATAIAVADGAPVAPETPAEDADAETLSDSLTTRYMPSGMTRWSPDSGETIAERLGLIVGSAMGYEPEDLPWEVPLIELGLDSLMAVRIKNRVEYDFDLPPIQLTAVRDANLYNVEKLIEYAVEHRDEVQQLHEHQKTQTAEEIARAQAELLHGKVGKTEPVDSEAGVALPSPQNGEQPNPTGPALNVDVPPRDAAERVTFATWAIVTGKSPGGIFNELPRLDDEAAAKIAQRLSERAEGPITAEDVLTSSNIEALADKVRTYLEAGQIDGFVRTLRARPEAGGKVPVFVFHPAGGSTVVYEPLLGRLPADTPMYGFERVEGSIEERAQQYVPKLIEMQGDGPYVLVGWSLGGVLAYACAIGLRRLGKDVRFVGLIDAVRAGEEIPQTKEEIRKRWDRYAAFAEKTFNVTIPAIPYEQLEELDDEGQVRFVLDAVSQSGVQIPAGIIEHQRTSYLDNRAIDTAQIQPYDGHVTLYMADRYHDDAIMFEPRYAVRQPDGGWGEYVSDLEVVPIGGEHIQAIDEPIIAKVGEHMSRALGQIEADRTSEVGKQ
As for `Cc1ncsc1C(=O)OCC1CCN(c2ccccc2)C1` (centres undefined), the Percent Effect came to 30.2%.

Consider `Fc1ccc(CN2CCO[C@H]3[C@H](OCCN4CCCC4)CC[C@@H]32)cc1`, for which the Percent Effect is -7.44%.

For `O=C([C@H]1CC[C@@H]2[C@@H](CCN2C2CCOCC2)O1)N1CCOCC1`, the Percent Effect was 5.19%.

As to `COc1ccc(NC(C)C(=O)N2CCN(c3ncccn3)CC2)cn1` (centres undefined), the Percent Effect amounted to 4.94%.

On to `CN(C)S(=O)(=O)c1ccc(-c2nc(C#N)c(NC3CC3)o2)o1`, for which the Percent Effect stood at 73.3%.

On to `COc1ccc(CCC(C)Nc2cccc(SC)c2)cc1` (centres undefined), for which the Percent Effect worked out at 65.2%.

Turning to `Cc1ccc(C)c(OC2CCN(C(=O)NCC(=O)N3CCCC3)CC2)c1`, the Percent Effect is -7.72%.

For the compound `CCc1cnc(N2C[C@H]3CCCC(N(C)Cc4ccccn4)[C@H]3C2)nc1` (some centres undefined), the Percent Effect is -25%.

With `Cc1noc([C@@H]2C[C@H]3OCC[C@H]3N(S(=O)(=O)c3ccccc3)C2)n1`, the Percent Effect was -2.66%.

For the compound `COCCCN1CCN([C@@H]2c3ccccc3C3(CCNCC3)[C@H]2O)CC1`, the Percent Effect is -9.22%.

As to `O=C(c1ccco1)N1C[C@H]2CN(Cc3cccc(F)c3)C(=O)[C@H]2C1`, the Percent Effect is -4.13%.

For the compound `CC(=O)N1CCC(NC(=O)c2cc(Cl)ccc2O)CC1`, the Percent Effect amounted to 95.8%.

As to `CC[C@H](C)[C@H](N)C(=O)Nc1nc(-c2cnc(N3CCOCC3)nc2)cs1`, the Percent Effect is 36.7%.

As to `O=S(=O)(NCC1CCN(c2cnccn2)CC1)c1cccs1`, the Percent Effect was 45.5%.

In the case of `Cc1ncc(CNCC(C)O)c2cc(C(=O)c3ccc(Br)cc3)oc12` (centres undefined), the Percent Effect came out at 53.8%.

Turning to `Cn1ccc(C(=O)N2CCN(c3ncccn3)CC2)cc1=O`, the Percent Effect is 11.1%.

As to `Cc1cccn2c(=O)cc(CSCC(=O)Nc3nnc(C(C)C)s3)nc12`, the Percent Effect was found to be 98.2%.

With `CS(=O)(=O)N1CC[C@H]2OCC[C@@]2(C(=O)NCc2ccccn2)C1`, the Percent Effect was -5.05%.

For the compound `Cc1nc(O)cc(CNC(=O)CC[C@@H]2CCCN3CCCC[C@H]23)n1`, the Percent Effect is -2.37%.

As for `CCCN1CCN(C(=O)c2cc[nH]n2)[C@H]2CS(=O)(=O)C[C@H]21`, the Percent Effect worked out at -8.12%.

For `O=C(Nc1nc2c(s1)CN(S(=O)(=O)C1CC1)CC2)c1ccc(Cl)s1`, the Percent Effect amounted to 13.8%.

Turning to `Cc1cc(C)c2cc(CNCc3ccco3)c3nn(C)c(=O)n3c2c1`, the Percent Effect is -29.8%.

On to `Fc1cnc(N2CCO[C@H]3CN(CC4CCCCC4)C[C@H]32)nc1`, for which the Percent Effect is -51%.

Turning to `CC(C)Cc1nc(CN2CCc3onc(-c4cccc(F)c4)c3C2)no1`, the Percent Effect is 3.75%.

Turning to `CC(C)(C)c1cc(NC(=O)CN2CCC(N3CCNC3=O)CC2)on1`, the Percent Effect is 80.9%.

Consider `Oc1cccc(CN2C[C@H]3CC[C@@H]2CN(Cc2ccc(F)cc2)C3)c1`, for which the Percent Effect is -36.6%.

As for `Cc1ccc([C@]2(O)CC[C@H]3CN(Cc4cccc(Cl)c4Cl)C[C@H]32)nc1`, the Percent Effect was -77.5%.

Turning to `NC(=O)c1ccccc1-n1cc(-c2cccc(C(=O)O)c2)cn1`, the Percent Effect worked out at 61.5%.

Consider `CCNc1nc(-c2cccnc2)c(-c2ccnc(NCCO)n2)s1`, for which the Percent Effect was 37.6%.

In the case of `Cn1ccnc1CN1CC[C@@H]2[C@@H](CCC(=O)N2CCc2c[nH]cn2)C1`, the Percent Effect was -26.1%.

Regarding `O=C(O)c1cn(-c2ccccn2)c(=O)c2ccccc12`, the Percent Effect was found to be 57%.

For `Cc1cc(C)cc(CN2C[C@@H]3OCCN(S(=O)(=O)N(C)C)[C@@H]3C2)c1`, the Percent Effect was -14.4%.

For the compound `CCOc1ccc2[nH]c(=O)c(CN3CCCC3c3ccccn3)cc2c1` (centres undefined), the Percent Effect is -32.9%.

`NC(=O)CCC(=O)N1CCc2[nH]nc(-c3ccc4c(c3)OCO4)c2C1`: the Percent Effect was -10.3%.

Take `CC(=O)N1[C@H](CN(C)C)C[C@@H]2CN(C(=O)c3cccc(F)c3)CC[C@@H]21`: the Percent Effect is -7.05%.

In the case of `NC(=O)CCSc1ccccc1NCc1ccc(Cl)s1`, the Percent Effect came to 75.8%.

Regarding `CCc1nnc(CN2CCOC(Cn3cc(C)cn3)C2)o1` (centres undefined), the Percent Effect worked out at 52.7%.

Turning to `CC(=O)c1ccc(Nc2nc(N)nc3c2nc(C)n3C)cc1`, the Percent Effect was 2.22%.

Regarding `CN(C)C(=O)c1cc(-c2cnc(N)nc2)nc2cc(F)ccc12`, the Percent Effect is -19.1%.

Consider `Cc1noc(C)c1CN1CC[C@H]2C[C@H](c3ccncn3)O[C@@H]2C1`, for which the Percent Effect was -14.6%.

Consider `CSCC(=O)N1C[C@H]2CC[C@@H]1CN(C1Cc3ccccc3C1)C2`, for which the Percent Effect came out at -8.9%.

Take `Cc1cc(CN2C[C@H]3CCC[C@@]3(COCC3CCOCC3)C2)no1`: the Percent Effect was -40.7%.

Turning to `COCCCNC(=O)c1cn(C(C)(C)C)c2ncccc12`, the Percent Effect stood at 0.73%.

For the compound `CN(C)C(=O)N[C@@H]1CN(C2CCOCC2)[C@@H]2CCCO[C@@H]21`, the Percent Effect came out at -25.3%.

For `CCn1nnc(NCc2ccc(-c3ccc(Br)cc3)o2)n1`, the Percent Effect is 31.1%.

Turning to `CC(=O)N1CCC(NC(=O)c2cc(S(N)(=O)=O)ccc2C)CC1`, the Percent Effect was -0.331%.

Turning to `Cc1ccc(N2CC[C@@H]3CN(Cc4cc[nH]n4)C[C@@H]3C2)nn1`, the Percent Effect is 3.96%.

With `O=C1CC(c2ccc(F)cc2)c2snc(C(=O)O)c2N1` (centres undefined), the Percent Effect is -1.41%.

Turning to `Fc1cnc(N2CC[C@@H](N3CCOCC3)[C@@H]2Cc2ccncc2)nc1`, the Percent Effect was -11.8%.

Take `O=C(CC1CC1)NC[C@]12COC[C@H]1CN(c1ncc(F)cn1)C2`: the Percent Effect turned out to be 8.61%.

With `CO[C@H]1CCN(Cc2c(C)noc2C)[C@@H]2CN(Cc3ccncc3)C[C@H]12`, the Percent Effect is 13.1%.

For `COc1ccccc1CN1CCCC(Cc2nccnc2N)C1` (centres undefined), the Percent Effect was -2.41%.

`Cc1ccoc1-c1nnc(CN2CCOC(Cn3cccn3)C2)o1` (centres undefined): the Percent Effect was -3.25%.

Regarding `C=Cn1ncc(CN2C[C@@H]3CCCN3C[C@@H]2CCSC)c1C`, the Percent Effect was found to be -1.08%.
